Screens: PubChem, National Center for Advancing Translational Sciences (NCATS)
Marburg entry inh: blocks Marburg virus binding to or entry into cells; Marburg virus pseudotyped entry inhibition, cell reporter; hit rate 1.8% among 300,000; Potency, µM (highest dose often 37.8 µM), for inactives: at the highest dose activity change, negative = inhibition, most hits filed as inhibitors; calls by dose curve; tested in HEK293 cells; note: potency is the fitted concentration of half-maximal effect; % is set by controls: 0 for no effect and ±100 for the full control effect
LASV entry inh: inhibitors of Lassa virus binding or cell entry; Lassa virus pseudotype entry inhibition, cell reporter; Potency, µM (top dose mostly 37.9 µM), for inactives: at the highest dose activity change, negative = inhibition, usual class: inhibitors; hit rate 1.2% among 300,000; AID 540256; calls by dose curve; tested in HEK293 cells; note: potency is the fitted concentration of half-maximal effect; % is set by controls: 0 for no effect and ±100 for the full control effect; nearly all actives have a fitted effect of over 50% in size
Shiga inhibitor: inhibitors of Shiga toxin in Vero cells; AID 2315; hit rate 9.2% among 290,000; Vero cells, Shiga toxin protein synthesis inhibition reporter; inhibition, % at 38.7 µM; in the data active = inhibition mostly above about 28%, no sharp cut-off; inactive = mostly below about 43%; note: 0% is about no effect
CHX counter: counter-screen hit for Shiga toxin inhibitors, cycloheximide; cell reporter, cycloheximide protein synthesis inhibition counterscreen; max response, %; hit rate 12% among 300,000; AID 2314; in the data active = max response mostly above about 13%, no sharp cut-off; inactive = mostly below about 14%; note: read at 38.3 µM for the half of the compounds with a filed dose; 0% is about no effect
Pf growth 48h: P. falciparum growth inhibition at 48 hours (one generation). P. falciparum luciferase growth in erythrocytes, 48 h. Potency, µM (highest dose often 28.7 µM), without a hit: at the highest dose activity change, negative = inhibition, most hits filed as inhibitors. hit rate 5.9% among 310,000; note: potency is the fitted concentration of half-maximal effect; % is set by controls: 0 for no effect and ±100 for the full control effect
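Luciferase-expressing P. falciparum in infected erythrocytes (2% hematocrit, 0.1% parasitemia final) in RPMI 1640/0.5% Albumax were exposed to compound for 48 hours at 37 C, 5% CO2; growth read as luminescence.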
Pf growth 96h: P. falciparum growth inhibition at 96 hour, primary screen for plastid delayed-death inhibitors; P. falciparum luciferase reporter growth, 96 h; Potency, µM (top dose mostly 28.7 µM), without a hit: at the top dose activity change, negative = inhibition, actives largely listed as inhibitors; hit rate 6.9% among 320,000; note: potency is the fitted concentration of half-maximal effect; % is set by controls: 0 for no effect and ±100 for the full control effect
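Plates of compound plus infected erythrocytes (2% hematocrit, 0.05% parasitemia final) incubate 96 hours, 37 C, 5% CO2. Detection reagent added; reduced luminescence from the parasites' luciferase reporter flags inhibition.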
* marks the source's active call; other numbers are inactive results; ? = inconclusive; . = not tested or not shown; [ ] = another dose, or the depositor's remark. An excerpt weighted towards active compounds, which were near 19% of everything screened. Unless noted, calls come from the whole dose curve; as a rule, active = well fitted inhibition curve with a large enough effect; inconclusive = small, poorly fitted or top-dose-only effect, or another doubt; inactive = no such curve, though single readings can be large or run the other way.

SMILES	Marburg entry inh	LASV entry inh	Shiga inhibitor	CHX counter	Pf growth 48h	Pf growth 96h
COc1cc2c(=O)c(S(=O)(=O)c3ccc(F)cc3)cn(Cc3ccc(Cl)cc3)c2cc1OC	-0.2%[46.1 µM]	-20.8%[46.1 µM]	.	.	.	.
COc1ccc(NC(=S)N2CCN(C(=O)c3ccco3)CC2)c(OC)c1	-3.9%	0.6%	-2.6	-1.9	1.2%	?
O=C(CCSCc1ccccc1F)NCc1cccnc1	25.8%	11.5%	2.0	1.4	-3.5%	0.0%
COc1cccc(-c2cc(CC3(O)CCN(CCCc4ccccc4)CC3)on2)c1	.	.	12.8	6.1	11.7µM*	?
C#CCN(CC=C)C(=O)C1CCC(=O)N(CCCc2ccccc2)C1 (stereo not drawn)	.	.	.	5.7	31.9%	5.2%
Clc1ccccc1-c1nnc2n1-c1ccccc1SC2	-8.4%[46.1 µM]	4.3%	-10.3	1.1	?	?
O=C(NCC1(c2ccccc2)CCCC1)C1(c2ccccc2)CCCC1	?	-29.2%	1.6	-2.1	?	2.62µM*
CCc1[nH]nc2c1C1(CCN(C(=O)OCc3ccccc3)CC1)C(C#N)=C(N)O2	14.8%	9.5%	6.6	2.3	-25.9%	0.185µM*
CCC(=O)N(c1nnc(SCC(=O)NN2C(=O)NC3(CCCCC3)C2=O)s1)C1CC1	.	.	.	.	0.1%	?
CSCC[C@H](NC(=O)[C@@H]1Cc2ccccc2CN1)C(=O)NC1CCCCC1	9.0%[46.1 µM]	-0.6%[46.1 µM]	6.4	12.2	38.6%	25.1%
NC(=O)CSCc1nc2ccccc2s1	11.7%	18.2%	41.7	84.2*	.	-17.2%
Cc1ccc(S(=O)(=O)N2CCCCC2)cc1NC(=O)c1ccc(Br)o1	.	.	.	.	7.38µM*	?
COc1ccc(CN2C(=O)NC3(CCCC3)C2=O)cc1F	?	-3.1%[46.1 µM]	-5.9	-5.1	46.7%	-4.7%
CCN(C(=O)CSc1nnc(Nc2cccc(C)c2C)s1)C1CCS(=O)(=O)C1 (stereo not drawn)	?	-0.5%	-7.3	-4.3	8.28µM*	-102.4%
O=C(NCCSc1ccccc1)c1cncc(Br)c1	22.6%	13.5%	11.3	33.0*	.	62.9%
CSc1ccccc1OCc1cc(C(=O)N2CCN3CCCC3C2)no1 (stereo not drawn)	.	.	27.0	15.2*	8.5%	?
CCCCNC(=O)c1onc(CSc2ccccc2)c1C(=O)NCCCC	.	.	.	.	?	11.7µM*
CCCCCn1c(=O)[nH]c2c(c1=O)CCC2	-21.4%[46.1 µM]	0.8%	15.1	8.1	1.7%	.
O=C(O)Cn1cc(C(=O)c2ccco2)c2ccccc21	-3.1%	15.5%	19.0	-0.7	11.5%	-11.6%
COc1cc(/C=N/Nc2nc3ccccc3[nH]2)ccc1O	-8.6%	?	32.7*	36.6*	0.828µM*	?
COc1ccccc1OCCn1c(=O)n(C)c2ccccc21	?	11.3%[46.1 µM]	27.6*	20.8*	22.4%	15.5%
COC(=O)c1cnc[nH]1	.	.	-1.7	0.4	8.2%	-3.3%
CC(C)CCNC(=O)CN(C(=O)CCC(=O)Nc1ccccn1)c1ccc2c(c1)OCO2	-0.2%	0.6%	-1.9	-1.8	33.0%	37.0%
O=C(NCCN1CCCCC1)Nc1ccc(Br)cc1	0.2%	13.6%	22.3	2.7	?	1.9%
CN(C)C(=O)On1c(-c2ccccc2)nc2ccc(Cl)cc21	4.7%	0.9%	28.2	38.8	-23.6%	.
SMILES	Marburg entry inh	LASV entry inh	Shiga inhibitor	CHX counter	Pf growth 48h	Pf growth 96h
Cc1cc(C(=O)CSc2nnc(N)s2)c(C)n1CCc1ccc(Cl)cc1	-29.7%	-4.2%	25.1	13.0	-20.6%	?
COc1ccc(NCc2nnc(-c3ccccc3)o2)cc1	.	.	28.0*	20.0*	6.0%	?
Cc1cc(NC(=O)c2cc(-c3ccccn3)nc3ccccc23)no1	-0.9%	5.3%	-14.6	-3.5	.	-0.4%
COc1cccc(OCC(=O)NNC(=O)C(=O)Nc2cccc(C)c2)c1	.	.	59.9	28.4*	41.0%	55.4%
Cc1cccc(C)c1OCc1nc2ccccc2[nH]1	?	25.0%	-0.2	3.1	-19.1%	?
O=C(Nc1sc2c(c1C(=O)O)CCCC2)c1ccc(F)cc1	2.51µM*	?	48.6*	33.5*	40.1%	?
O=C1CSC(c2ccc([N+](=O)[O-])cc2)N1C1CCCCC1 (stereo not drawn)	?	?	-8.5	-5.5	-7.6%	0.465µM*
Oc1[nH]c2ccccc2c1N=Nc1ccc(F)cc1	?	18.3%	65.5*	20.9*	126.5%	?
C[C@H](NC(=O)OC(C)(C)C)C(=O)NCC1CCC(C(=O)N[C@@H](Cc2ccccc2)C(=O)O)CC1 (stereo partly drawn)	.	.	1.2	1.5	.	-8.8%
